miR122 inh – miR-122 Renilla sensor signal increase in Huh7, primary screen, miR-122 inhibitor project, cell-based, single point, plate reader. actives 0.3% (n = 340,000). Huh7 miR-122 Renilla luciferase sensor, 48 h; neutral wells = 0, positive control = 100. activation (reporter increase), % at 12.5 µM. AID 602342, 2012;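 active = mean replicate activation score at least 90 and every replicate individually at or above 90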;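 also: higher luciferase means less miR-122 activity so hits act as miR-122 inhibitors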
MITF act – activators of MITF-driven TRPM1 promoter reporter, primary screen, cell-based, SK-MEL-5, luciferase, single point; SK-MEL-5 TRPM1-promoter luciferase, 24 h; % of positive control, neutral wells = 0; activation, % at 12.5 µM; actives 0.75% (n = 300,000); AID 588334, 2011;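 active = mean activation of at least 80% with every replicate also reaching 80%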;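 also: 0% = neutral control wells and 100% = parthenolide positive control wells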
NSD2 HMT inh – NSD2 histone methyltransferase inhibitors, primary screen, biochemical, AlphaScreen, single concentration, set 2; actives 0.54% (n = 310,000); AID 743445, 2014; Histone-lysine N-methyltransferase NSD2 (Homo sapiens), O96028; NSD2 peptide methylation, 120 min; inhibition, % at 12.5 µM
Target sequence (O96028 whole entry, looked up): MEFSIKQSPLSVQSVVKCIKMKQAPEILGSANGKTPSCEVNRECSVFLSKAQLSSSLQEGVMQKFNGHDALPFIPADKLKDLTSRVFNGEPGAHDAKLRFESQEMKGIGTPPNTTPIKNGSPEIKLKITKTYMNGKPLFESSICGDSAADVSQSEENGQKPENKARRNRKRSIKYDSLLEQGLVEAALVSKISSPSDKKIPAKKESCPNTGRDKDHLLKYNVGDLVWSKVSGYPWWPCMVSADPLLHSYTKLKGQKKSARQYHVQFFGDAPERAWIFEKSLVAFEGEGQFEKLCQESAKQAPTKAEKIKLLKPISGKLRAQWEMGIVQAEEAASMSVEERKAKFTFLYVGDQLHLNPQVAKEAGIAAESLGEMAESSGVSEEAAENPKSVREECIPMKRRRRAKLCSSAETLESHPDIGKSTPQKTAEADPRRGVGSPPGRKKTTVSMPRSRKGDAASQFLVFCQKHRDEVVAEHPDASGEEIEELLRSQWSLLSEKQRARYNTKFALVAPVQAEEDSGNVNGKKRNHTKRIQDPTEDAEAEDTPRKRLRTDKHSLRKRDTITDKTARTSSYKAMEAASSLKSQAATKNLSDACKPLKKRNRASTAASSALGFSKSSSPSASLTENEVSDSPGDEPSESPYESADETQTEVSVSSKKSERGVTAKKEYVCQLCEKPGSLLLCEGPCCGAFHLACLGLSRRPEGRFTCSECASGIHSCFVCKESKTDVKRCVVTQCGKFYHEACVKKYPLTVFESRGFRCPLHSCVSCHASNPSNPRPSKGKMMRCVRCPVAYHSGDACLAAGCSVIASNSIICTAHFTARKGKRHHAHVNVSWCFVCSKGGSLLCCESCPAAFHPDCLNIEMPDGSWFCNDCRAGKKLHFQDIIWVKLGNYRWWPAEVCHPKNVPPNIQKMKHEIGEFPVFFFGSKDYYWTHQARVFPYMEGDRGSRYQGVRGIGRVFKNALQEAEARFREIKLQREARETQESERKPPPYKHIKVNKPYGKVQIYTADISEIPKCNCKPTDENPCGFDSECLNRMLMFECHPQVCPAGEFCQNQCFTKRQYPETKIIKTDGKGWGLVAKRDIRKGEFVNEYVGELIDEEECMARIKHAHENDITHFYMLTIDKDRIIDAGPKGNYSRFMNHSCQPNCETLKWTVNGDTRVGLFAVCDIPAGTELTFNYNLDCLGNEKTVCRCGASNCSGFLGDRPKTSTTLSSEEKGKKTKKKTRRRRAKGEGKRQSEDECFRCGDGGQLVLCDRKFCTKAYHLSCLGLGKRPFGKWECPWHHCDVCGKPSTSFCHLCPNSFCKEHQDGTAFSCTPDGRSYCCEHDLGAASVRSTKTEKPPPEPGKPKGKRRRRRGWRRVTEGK
GSIS activator – GLuc luminescence reporter in INS-1E cells, primary screen for activators of glucose-dependent secretion of insulin | INS-1E GLuc reporter insulin secretion, 2-3 h | activation, % at 16.6 µM | actives 0.61% (n = 370,000) | AID 743287, 2014;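 active = lowest replicate activation of at least 40%, so every replicate reaches that level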;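 also: 0% = median of neutral control wells and 100% = median of IBMX positive control wells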
Wnt bcat act – Wnt/beta-catenin pathway activators, primary screen, cell-based, plate reader, single point; Wnt/beta-catenin reporter cell assay, activator; actives 1.2% (n = 300,000); activation, % at 9.35 µM; in the data active = activation above about 30%, passing the limit was not always enough;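 also: 0% = neutral control wells and 100% = positive control wells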
Dyrk1A ADPGlo – rat Dyrk1A kinase inhibitors, primary screen, biochemical, single point, plate reader | Dual specificity tyrosine-phosphorylation-regulated kinase 1A (Rattus norvegicus), Q63470 | ADP-Glo luminescence, NFATc1 peptide | inhibition, % at 12.5 µM | actives 0.43% (n = 310,000) | AID 504441, 2011;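 also: plate controls were vehicle with enzyme for no effect and no enzyme for full effect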
Numbers without * were called inactive; ? = inconclusive; / = not tested or not shown; [ ] = another dose, or the depositor's remark. Most compounds without a hit are left out; they make up all but 2.4% or so of the library. Rule as the data show it, unless noted: active = inhibition above about 50%; inactive = the rest.

SMILES	miR122 inh	MITF act	NSD2 HMT inh	GSIS activator	Wnt bcat act	Dyrk1A ADPGlo
COc1ccc(-c2cc(-c3ccco3)[nH]c(=O)c2C#N)cc1OC	-4.3	2.5	/	52.2*	-0.1	-5.9
CCOc1ccc(C(=O)Nc2cccc(C(=O)Nc3cc(C)ccn3)c2)cc1	/	/	-1.4	/	/	/
CCOc1ccc(N=C(/C(C(=O)C(=O)N2CCOCC2)=C(\O)c2ccccc2)c2ccccc2)cc1	-9.5	86.8*	5.6	1.0	9.5	2.3
CNC[C@@H]1Oc2ccc(NS(C)(=O)=O)cc2C(=O)N(C)C[C@H]1C	/	/	/	-4.5	/	/
CC(=O)Nc1ccc(C(=O)COC(=O)c2cccs2)c(F)c1	1.5	126.6*	2.0	-3.1	56.6*	-1.9
COc1ccc(-c2cc3cc(F)ccc3cn2)cc1	2.9	67.1	/	1.8	43.3*	9.7
O=[N+]([O-])c1ccccc1OCCCn1cnc2ccccc21	0.3	103.9*	/	5.3	15.7	/
CC(=O)N(C)C[C@H]1Oc2ccc(NS(C)(=O)=O)cc2C(=O)N(C)C[C@H]1C	/	/	/	-8.6	/	/
Cc1noc(C)c1NC(=O)N(C)C[C@H]1Oc2c(NC(=O)Nc3ccc(C(F)(F)F)cc3)cccc2C(=O)N([C@@H](C)CO)C[C@H]1C	-6.4[16.7 µM]	/	/	-3.1	/	/
O=C1c2cccnc2C(Nc2ccc(Br)cc2)N1Cc1cccs1 (stereo not drawn)	9.3	9.0	-14.7	21.8	-6.2	-2.4
CCCCCc1ccc(OCCCC[n+]2cccc(C)c2)c(CCCCC)c1	-24.6	-77.5	-2.8	174.1*	-1.7	8.1
C[C@@H]1CN([C@H](C)CO)C(=O)c2cc(NC(=O)Cc3cn(C)c4ccccc34)ccc2O[C@@H]1CN(C)S(=O)(=O)c1ccc(Cl)cc1	101.0*[16.7 µM]	/	/	0.6	/	/
Cc1ccc(CNc2nc(N)c([N+](=O)[O-])c(NCc3ccccc3)n2)cc1	/	-4.9	-1.4	126.4*	0.8	-4.7
O=C(Nc1ccccc1Br)c1cc(=O)c2ccccc2o1	-7.1	152.5*	-0.5	29.0	-0.4	-2.3
Clc1ccc(-c2cc(-c3ccccc3)on2)cc1	-0.9	?	/	12.2	53.6*	16.5
O=C1c2cccnc2C(Nc2ccc(F)c(Cl)c2)N1Cc1cccs1 (stereo not drawn)	1.3	-9.8	-15.7	66.2*	-7.1	-3.1
O=C(/C=C/c1ccc(Cl)c(Cl)c1)Nc1cccnc1	-6.3	?	0.7	2.5	2.4	0.1
CNC[C@@H]1Oc2cc(C#CCN(C)C)ccc2S(=O)(=O)N([C@@H](C)CO)C[C@H]1C	-4.4[16.7 µM]	/	/	22.2	/	/
C[C@H]1CN(C)C(=O)Cc2ccccc2O[C@@H]1CN(C)C(=O)OC(C)(C)C	/	/	/	-1.9	/	/
C[C@@H]1CN([C@H](C)CO)C(=O)c2cc(NC(=O)Cc3cn(C)c4ccccc34)ccc2O[C@@H]1CN(C)C(=O)Nc1ccc(F)cc1	-9.5[16.7 µM]	/	/	-10.9	/	/
Cc1cc(C(=O)Nc2cccc3c2O[C@@H](CN(C)CC2CCCCC2)[C@@H](C)CN([C@H](C)CO)C3=O)n(C)n1	96.5*[16.7 µM]	/	/	6.7	/	/
Cn1cc(Br)c(C(=O)NNC(=O)c2ccccc2)n1	3.8	5.9	-1.6	42.0*	/	1.4
Cc1ccc(-c2nn3c(C)nnc3s2)cc1NC(=O)c1cccs1	9.6	-8.1	-0.9	/	/	2.2
C[C@H](CO)N1C[C@H](C)[C@@H](CN(C)C(=O)CC2CC2)Oc2cc(-c3cccnc3)ccc2S1(=O)=O	-0.4[16.7 µM]	/	/	-10.1	/	/
CCOc1ncccc1C(=O)NC(C)CCc1ccccc1 (stereo not drawn)	3.5	/	/	51.4*	-2.4	5.2
SMILES	miR122 inh	MITF act	NSD2 HMT inh	GSIS activator	Wnt bcat act	Dyrk1A ADPGlo
O=C(COc1ccc2c(c1)CCC2)Nc1ccccn1	-4.3	-49.5	-1.5	-1.4	11.8	8.5
CCOc1cc(C2C(C(=O)N3CCCCC3)=C(C)NC3=C2C(=O)CC(C)(C)C3)ccc1O (stereo not drawn)	0.1	-5.5	-5.2	/	54.4*	0.3
CC(C)(O)C(=O)N/N=C\c1ccc(OC/C=C/c2ccccc2)cc1	-6.7	104.5*	-2.8	19.1	12.7	-6.8
Cc1ccc2cc(-c3noc(C(C)(C)C)n3)c(=O)[nH]c2c1	206.0*	32.2	2.3	/	/	2.8
COc1cc(OC)cc(-c2noc(-c3csc([C@H]4C[C@H](O)[C@@H](CO)O4)n3)n2)c1	1.1	/	-1.5	/	38.9*	/
Cc1ccc(CN(C(=O)c2cccs2)C2CCS(=O)(=O)C2)cc1 (stereo not drawn)	/	7.2	-1.1	57.0*	0.5	0.8
O=C(CSc1ccccc1F)Nc1ccc2c(c1)OCO2	1.0	98.7*	-2.3	-1.9	5.2	/
N#C/C(=C\c1ccc(OCc2cccc(C(=O)O)c2)cc1)C(=O)NCc1ccco1	/	10.7	/	-13.2	38.8*	5.4
CCCC#Cc1cnc2c(c1)C(=O)N([C@@H](C)CO)C[C@@H](C)[C@@H](CN(C)C(=O)Nc1ccccc1OC)O2	6.6[16.7 µM]	/	/	7.6	/	/
CC(C)c1c(C(=O)N/N=C/c2c[nH]c3ccccc23)nnn1-c1nonc1N	-8.1	-14.7	2.5	-15.3	-1.3	8.7
CO[C@@H](CN(C)C(=O)c1cnccn1)[C@H](C)CN([C@H](C)CO)S(=O)(=O)c1ccccc1	/	/	/	1.3	/	/
C[C@H](CO)N1C[C@H](C)[C@H](CN(C)C(=O)Cc2ccccn2)Oc2ncc(-c3ccc(F)cc3)cc2C1=O	-10.2[16.7 µM]	/	/	37.0	/	/
O=c1cc(-c2ccccc2)oc2ccc(Cl)cc12	1.8	/	0.1	6.9	47.0*	4.5
CN1C(=O)c2cc(NC(=O)c3cccs3)ccc2OC[C@@H]2O[C@@H](CC(=O)O)CC[C@@H]21	-32.5[16.7 µM]	/	/	1.4	/	/
O=C(C[C@@H]1CC[C@H]2[C@@H](COC[C@H](O)CN2Cc2ccccc2)O1)NCCCN1CCOCC1	-3.2[16.7 µM]	/	/	1.5	/	/
CCC(=O)N1C[C@@H](C)[C@@H](OC)CN(C)C(=O)c2cc(NC(=O)NC3CCCC3)ccc2OC[C@@H]1C	/	/	/	-3.4	/	/
Cc1ccc2cc3c(N)c(C(=O)N4CCOCC4)sc3nc2c1	7.1	11.5	3.8	-9.2	59.1*	5.5
Cc1nc(N)sc1-c1csc(Nc2cccc(C(=O)O)c2)n1	-16.1	/	3.2	-7.1	0.1	25.1
CC(=O)C[C@H]1c2cc(C(F)(F)F)ccc2S(=O)(=O)N1C1CCCC1	104.6*	-8.5	/	-1.0	1.8	34.9
Cn1c(COc2ccccc2O)[n+](C)c2ccccc21	-4.7	-8.3	-0.8	7.7	4.3	0.0
CCC(C)[C@H](N)c1cn([C@@H](Cc2cc3ccccc3[nH]2)C(=O)N2CCNCC2)nn1 (stereo partly drawn)	/	-3.1	/	6.3	44.9*	-0.4
CCCS/C(N)=N/N=C/c1cc(C)ccc1O	1.7	123.0*	-3.7	/	/	3.6
O=C(Nc1cc(Cl)ccc1N1CCOCC1)c1ccco1	-1.5	1.8	2.0	34.5	-2.7	/
CO[C@H]1CN(C)C(=O)c2ccc(NC(=O)C3CC3)cc2OC[C@@H](C)N(CCC(F)(F)F)C[C@H]1C	-3.1[16.7 µM]	/	/	-10.7	/	/
COc1ccc(-c2cc(C(=O)N3CCCCCC3)no2)cc1	6.7	41.9	-15.8	-5.2	-1.9	2.2
